M1 antagonist: antagonists of rat M1 muscarinic receptor. CHO-M1 cells, Fluo-4 calcium, ACh EC80 antagonist mode; active compounds read low. B-score at 10 µM. 64,000 compounds, 3.4% hits. AID 628, 2007;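 active = calcium fluorescence response, raw or row-and-column corrected B-score, differing from the plate sample mean either way at a set confidence level, mostly lower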
FXIa inh mix: FXIa protease inhibitors in compound pools, primary screen, biochemical, 10-compound mixtures; Coagulation factor XI (Homo sapiens), P03951; purified FXIa, fluorogenic substrate, pooled mixtures; inhibition, % at 5 µM; 62,000 compounds, 0.19% hits;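 also: each value is inhibition by a whole ten-compound pool holding the compound; 0% = enzyme with no mixture and 100% = wells lacking enzyme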
FXIIa inh mix: human factor XIIa inhibitors, primary screen, biochemical, pooled compound mixtures, fluorogenic substrate | Coagulation factor XII (Homo sapiens), P00748 | purified FXIIa | inhibition, % at 5 µM | 62,000 compounds, 0.2% hits;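 also: 0% = enzyme without compound and 100% = no enzyme blank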
Target sequence (P00748 20-372 limits assumed): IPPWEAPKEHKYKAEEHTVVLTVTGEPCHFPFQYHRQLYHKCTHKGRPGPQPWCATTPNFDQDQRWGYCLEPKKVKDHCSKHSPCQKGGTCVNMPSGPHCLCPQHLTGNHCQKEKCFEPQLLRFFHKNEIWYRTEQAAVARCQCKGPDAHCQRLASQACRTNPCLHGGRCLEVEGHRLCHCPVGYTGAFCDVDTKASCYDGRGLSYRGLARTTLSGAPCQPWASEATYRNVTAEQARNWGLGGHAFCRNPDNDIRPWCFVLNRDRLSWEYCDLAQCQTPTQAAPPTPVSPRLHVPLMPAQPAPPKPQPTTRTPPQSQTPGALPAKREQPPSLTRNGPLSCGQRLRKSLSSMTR
Target sequence (P00748 373-615 limits assumed): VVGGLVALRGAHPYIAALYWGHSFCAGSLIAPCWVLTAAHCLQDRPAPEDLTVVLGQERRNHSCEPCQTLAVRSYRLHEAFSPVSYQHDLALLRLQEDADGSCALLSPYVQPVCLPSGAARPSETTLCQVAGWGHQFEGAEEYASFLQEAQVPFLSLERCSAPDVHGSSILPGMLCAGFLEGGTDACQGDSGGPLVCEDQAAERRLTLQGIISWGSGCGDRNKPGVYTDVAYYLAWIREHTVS
M1 agonist: M1 muscarinic receptor agonists, primary screen, CHO-M1 cells, Fluo-4 calcium, agonist mode; B-score at 10 µM; Muscarinic acetylcholine receptor M1; AID 626, 2007; 64,000 compounds, 3% hits; Fluo-4 calcium fluorescence; active compounds read high;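 active = fluorescence rise, raw or as B-score row- and column-corrected plate score, outside the 99.7% band of its plate's samples, either direction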
D1 allo mod: D1 CRE-luciferase signal change, two-sided – cell-based, HEK293 D1, dopamine EC30, D1 allosteric modulator project, primary screen; dopamine EC30 potentiation; actives deviate in either direction; AID 641, 2007; B-score at 10 µM; 58,000 compounds, 5.9% hits;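 active = luminescence count or its row- and column-corrected plate score outside the 99.7% band of the plate's sample wells, on either side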
DAT uptake mod: changed hDAT dopamine uptake under cocaine IC80, either direction, primary screen, cocaine antagonist project, cell-based, LLC-PK1 hDAT, [14C]-dopamine uptake, MLSMR; Sodium-dependent dopamine transporter (Homo sapiens), Q01959; LLC-PK1 hDAT cells, [14C]-dopamine uptake with cocaine IC80; actives deviate in either direction; B-score at 10 µM; 110,000 compounds, 1.3% hits;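 active = Z score or B-score, a plate-position-corrected score, falls beyond the plate's 99.7% confidence bounds, in either direction; inactive = both scores lie inside the 99.7% bounds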;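 also: scored against the spread of the other compound wells on the same plate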
An asterisk follows results filed as active; . = not tested or not shown. Hits are enriched below; roughly 7.4% of the tested compounds scored in any of these assays. Rule as the data show it, unless noted: active = inhibition above about 20% (passing the limit was not always enough); inactive = the rest.

SMILES | M1 antagonist | FXIa inh mix | FXIIa inh mix | M1 agonist | D1 allo mod | DAT uptake mod
CCOC(=O)c1ccc(NC(=O)CSc2nnnn2CCCO)cc1 | 1.8* | 7 | 10 | 0.033 | -1.1 | 1.1
Cn1c(SCC2CCCCC2)nnc1-c1ccncc1 | 0.11 | 5 | -1 | 0.056 | 0.35 | -7.9*
O=C(Cn1nnc(-c2ccc(CN3CCOCC3)cc2)n1)Nc1nc(-c2ccccc2)cs1 | -1.2 | 5 | 7 | -1.2 | 0.44 | -9.6*
CCC1SC2=NC(C)=C(C(=O)OCCOC)C(/C=C/c3ccccc3OC)N2C1=O (stereo not given) | . | . | . | . | . | -7.6*
O=C(C1CCN(S(=O)(=O)c2cccc3cccnc23)CC1)N1CCN(c2ccccc2)CC1 | 0.53 | -23 | -10 | -0.053 | -0.86 | 1.1
CCC1CCCCN1C(=O)CN1C(=O)CSC1=O (stereo not given) | . | . | . | . | . | -0.85
O=C(c1ccccc1)c1c[nH]c(C(=O)NCCCN2CCOCC2)c1 | . | . | . | . | . | -0.94
COCCN1CN=C(Nc2nc3ccccc3o2)NC1 | . | . | . | . | . | 0.42
CCn1c2ccccc2c2nnc(SCc3cc(=O)n4ccsc4n3)nc21 | 0.16 | 0 | 1 | -0.54 | 12* | .
COc1cc2c(cc1NC(=O)CCCN1C(=O)CCC1=O)oc1ccccc12 | 0 | 5 | -14 | 0.51 | -0.56 | 2.7*
CCn1c2ccccc2c2nnc(SCC(=O)N3CC(C)OC(C)C3)nc21 (stereo not given) | -0.018 | 4 | 5 | 1 | -0.07 | -8.8*
O=C1NC2(CCCC2)N=C1c1ccc(F)cc1 | . | . | . | . | . | -8*
O=C(COc1ccc(Cl)cc1Cl)Nc1noc2ccccc12 | 0.82 | 4 | 1 | -0.37 | -3.6 | 0.15
CCOC(=O)c1c(N)sc(C(=O)Nc2ccc3c(c2)OCO3)c1C | -0.29 | 4 | 2 | 1.2 | -4.4* | 0.87
Cc1nn(C)c(C)c1S(=O)(=O)N1CCC(C(=O)NC2CCCCC2)CC1 | 0.16 | 2 | 0 | 0.017 | 0.49 | -0.018
COCc1c(Br)c(C)[nH]c(=O)c1C#N | . | . | . | . | . | 1.6*
COC(=O)CCC/C=C1/SCC(NC(=O)c2ccccc2)C1=O (stereo not given) | . | . | . | . | . | 0.14
O=C(c1scc2c1CCCC2)N1CCOCC1 | 0.27 | 5 | 9 | -0.79 | -0.53 | -1.1
CC1CN(S(=O)(=O)c2cccc(-c3cn4cccnc4n3)c2)CC(C)O1 (stereo not given) | 0.32 | -15 | 5 | 0.31 | 0.33 | .
O=S(=O)(O)c1nnc2sc3ccccc3n12 | 0.015 | 4 | 0 | -0.46 | 0.33 | 0.096
CC1CCCCN1CCNC(=O)c1ccc2c(=O)n(CCc3ccccc3)c(=O)[nH]c2c1 (stereo not given) | -0.85 | -1 | -17 | -1.4 | -3.7* | .
Nc1ccc(S(=O)(=O)c2ccc(Cl)cc2)cc1 | . | . | . | . | . | -3.1*
CCOC(=O)C1CCN(S(=O)(=O)c2nc3nc(C)cc(C)n3n2)CC1 | 0.15 | 6 | 6 | -0.4 | 0.12 | -1.4
O=C(NC1CCCCC1)c1nn2c(C(F)(F)F)cc(-c3ccco3)nc2c1Br | -0.12 | 8 | 0 | 0.31 | 0.83 | 0.17
CCSc1cc(C2C(C(=O)OC)=C(C)NC3=C2C(=O)CCC3)c(C)o1 (stereo not given) | 0.039 | 3 | 3 | 0.31 | -1.1 | 0.8
SMILES | M1 antagonist | FXIa inh mix | FXIIa inh mix | M1 agonist | D1 allo mod | DAT uptake mod
CCCCCN=Cc1c(C)[nH]n(-c2nc3ccccc3s2)c1=O | -0.045 | 8 | 13 | -0.022 | -1.2 | 2.5*
CCc1cc(=O)oc2cc(OCC(=O)O)c(Cl)cc12 | -0.018 | 6 | 3 | -0.63 | 0.38 | -0.076
CC(C)CC(=O)CN1C(=O)C2(OCCO2)c2ccccc21 | 2 | -1 | 5 | 1.2 | -0.0025 | -0.47
Cc1nc2ccccn2c1P(=O)(N1CCCCC1)N1CCCCC1 | 0.98 | 6 | 20* | -0.041 | -0.55 | -1
COc1ccc(N2CCN(Cc3cc(=O)oc4c3ccc3ccccc34)CC2)cc1 | 0.6 | 6 | 3 | 0.079 | -0.64 | .
CC(C)NC(=O)c1c(CSc2ccccc2)noc1C(=O)NCc1ccccc1 | . | . | . | . | . | 2.8*
Cc1ccc(C(=O)N(c2ccccn2)C(C)c2ccco2)cc1C (stereo not given) | . | . | . | . | . | -1.1
Cc1nc2cc3nc(C)sc3cc2s1 | 0.38 | 8 | 0 | 0.18 | -0.1 | 1.3
COC(=O)C1=CN(C)C=C(C(=O)OC)C1c1ccsc1 | 0.89 | 0 | 0 | -0.071 | . | 0.19
COc1cccc(C(=O)N(Cc2ccc(N(C)C)cc2)C2CCS(=O)(=O)C2)c1 (stereo not given) | 0.46 | 0 | -2 | -0.011 | 0.063 | 2.6*
CCCn1c(SCc2cc(=O)[nH]c3ccccc23)nc2c1c(=O)n(C)c(=O)n2C | 0.32 | 6 | -20 | 0.2 | 6* | -0.33
CCn1c(=O)cc(SCC(=O)N2CCN(C)CC2)c2ccccc21 | . | . | . | . | . | -0.013
CC1Cc2nc(SCC(=O)NC3CCCCC3)n(C)c(=O)c2S1 (stereo not given) | 2.1 | . | . | 0.7 | -0.014 | -0.12
O=C(Cn1c(=O)[nH]c2ccsc2c1=O)NC1CCCCC1 | 0.79 | 6 | 2 | 0.84 | . | -2.7*
COC(=O)c1c(NC(C)=O)sc2c1CCCC2 | 0.2 | 33 | 1 | 0.047 | 5.5* | 1.2
CC1(C)Cc2c(C#N)c(OCC(=O)c3ccc(Cl)cc3)nc(-c3ccco3)c2CO1 | 0.059 | -1 | 29 | -0.16 | 0.47 | -2.4*
Cc1ccc(C(=O)NC2CCCCC2)cc1 | . | . | . | . | . | -0.58
CSc1n[nH]c(NCc2ccc(C)cc2)n1 | . | . | . | . | . | -0.49
O=C(c1ccco1)N1CCN(S(=O)(=O)c2cccc(C(F)(F)F)c2)CC1 | -0.18 | 3 | 3 | 0.42 | 1.7 | -1.8*
Cc1c(C(=O)NCCC2=CCCCC2)cccc1[N+](=O)[O-] | . | . | . | . | . | 1.7
COc1cc(C(=S)N2CCCC2)ccc1O | 0.21 | -2 | -4 | -0.91 | . | -0.022
O=CN(Cc1ccco1)C1(C(=O)NC2CCCCC2)CCCCC1 | 0.18 | 9 | 33* | -0.12 | 0.7 | 0.13
CCSC1=C(C#N)C(c2cccc(Br)c2)CC(=O)N1 (stereo not given) | 11* | 10 | 7 | 0.0024 | 1.1 | -0.9
CCC1Cc2c(nc3c4c(nc(N5CCOCC5)c(C#N)c24)NC(C)=N3)O1 (stereo not given) | -0.12 | 17 | -14 | 1 | 4.2* | .
O=C(O)CCC(=O)Nc1ccc2c(c1)oc1ccccc12 | -0.65 | -26 | 7 | -0.23 | -0.75 | 0.21
COc1ccc(C(O)c2nc3ccccc3s2)cc1 (stereo not given) | -0.41 | 8 | 34 | -0.34 | 1.9 | -1.9*
COc1ccc(-c2c3c(=O)n(C)c(=O)n(C)c3cn2Cc2cccnc2)cc1 | -0.73 | 0 | -1 | 0.0022 | -0.25 | -8.7*
CN(C)CCn1c(C(=O)Nc2ccccc2)cc2ccccc21 | -0.73 | 13 | -1 | 0.3 | -2.7* | 0.022
CC(C)(C)C(=O)Nc1ccccc1C(=O)Nc1ccncc1 | . | . | . | . | . | 1.4

High-throughput results: PubChem BioAssay, several laboratories
